# A selection: hits, their analogues and other compounds. The true share with any hit is near 2.4%.
# Rpn11 inh = Rpn11 (PSMD14) deubiquitinase inhibitors, primary screen, biochemical, fluorescence polarization, uHTS | human 26S proteasome, Ub4-pepOG fluorescence polarization; 20S core pre-blocked with epoxomicin | inhibition, % at 20 µM | 360,000 tested, 0.59% active | AID 588493, 2011;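 active = inhibition at 20 µM, scaled to each plate's controls, above about 33%, limit read from the data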
# PREPL inh = PREPL enzyme inhibitors, primary screen, biochemical, fluorescence polarization; inhibition, % at 5.96 µM; AID 2751, 2010; 320,000 tested, 0.68% active; recombinant PREPL, fluorescence polarization activity-based probe;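 also: 0% = enzyme with DMSO and 100% = wells lacking enzyme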
# PP1 counter = PP1-alpha phosphatase inhibitors, primary screen, counter-screen for PP5 inhibitor project, biochemical, fluorescence, OMFP substrate, single point. Serine/threonine-protein phosphatase PP1-alpha catalytic subunit (Homo sapiens), P62136. 320,000 tested, 0.9% active. inhibition, % at 6.7 µM. purified PP1alpha. AID 2235, 2010;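 active = inhibition above the mean inhibition of all tested compounds plus 3 SD, computed separately for each screening campaign, cut at about 15% in these data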
# Target sequence (P62136 whole entry, looked up): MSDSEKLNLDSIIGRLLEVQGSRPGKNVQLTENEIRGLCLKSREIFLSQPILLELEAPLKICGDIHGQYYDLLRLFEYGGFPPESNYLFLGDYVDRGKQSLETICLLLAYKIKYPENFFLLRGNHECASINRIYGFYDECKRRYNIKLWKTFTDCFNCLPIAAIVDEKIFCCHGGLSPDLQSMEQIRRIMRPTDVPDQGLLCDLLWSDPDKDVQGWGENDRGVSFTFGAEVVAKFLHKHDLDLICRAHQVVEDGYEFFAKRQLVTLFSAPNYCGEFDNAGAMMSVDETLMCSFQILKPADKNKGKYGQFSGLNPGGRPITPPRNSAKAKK
# PP5 primary = PP5 phosphatase inhibitors, primary screen, biochemical, fluorescence; Serine/threonine-protein phosphatase 5 (Homo sapiens), P53041; purified PP5c, OMFP substrate fluorescence; inhibition, % at 6.7 µM; 320,000 tested, 0.18% active;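 active = inhibition above the campaign's mean inhibition across all tested compounds plus 3 SD, cut at about 9.5% in these data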;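 also: 0% = DMSO only and 100% = 100 µM cantharidin control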
# NadD inh = inhibitors of S. aureus NadD, primary screen, biochemical, colorimetric, uHTS; Nicotinate-nucleotide adenylyltransferase NadD (Staphylococcus aureus N315); purified NadD enzyme, colorimetric absorbance read-out; inhibition, % at 20 µM; 360,000 tested, 0.78% active; in the data active = inhibition above about 26%
# PREPL confirm = human PREPL enzyme inhibitors, confirmation, biochemical, fluorescence polarization; shares compounds with PREPL inh; recombinant PREPL, fluorescence polarization activity probe; inhibition, % at 5.96 µM; 2,000 tested, 67% active;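 also: 0% = protein with DMSO and 100% = wells lacking protein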
# Numbers without * were called inactive; / = not tested or not shown. Rule as the data show it, unless noted: active = inhibition above about 43%; inactive = the rest.
SMILES,Rpn11 inh,PREPL inh,PP1 counter,PP5 primary,NadD inh,PREPL confirm
CN(C)CCCNc1cc(C(C)(C)C)nc2c(-c3ccc(Cl)cc3)cnn12,16.8,52.3*,5.3,5.5,-10.7,48.6*
Oc1ccccc1N1CCN(c2ccc3ccccc3n2)CC1,-1.9,54.2*,-0.5,3.6,-0.3,42.5
OCCN1CCN(CCCN2c3ccccc3Sc3ccc(Cl)cc32)CC1,-20.3,47.8*,1.0,-0.9,-6.1,41.0
C=CCn1c(N)cc(=O)nc1SC(C)C(=O)Nc1ccc(C(=O)OCC)cc1 (centres undefined),1.9,9.8,-4.5,3.7,-1.9,/
CC1=Nc2cccc3cccc(c23)N1,-0.3,45.0*,3.6,1.0,11.9,39.9
CCCCn1c(CCc2ccccc2)nc2cc3[nH]c(=O)c(C(C)C)nc3cc21,3.5,43.5*,10.0,6.3,0.4,38.4
Oc1ccccc1CNc1cccc2cccnc12,6.6,44.6*,-3.1,2.5,13.1,14.6
Cc1ccc2nc(C)cc(C(=O)OCC(=O)Nc3c(C)n(C)n(-c4ccccc4)c3=O)c2c1,-3.5,-4.5,-1.9,-0.1,-0.7,/
CC(=O)c1ccc(-c2c(CCO)sc3ccccc23)cc1,/,/,/,/,-4.5,/
CCCOP(=O)(c1ccc(N(C)C)cc1)C(Nc1ccccc1)c1ccc(C)cc1 (centres undefined),3.8,20.9,4.8,4.3,4.3,/
N#Cc1ccc(C(=O)Nn2cnnc2)cc1,4.1,-4.5,0.8,2.1,-3.8,/
Cc1c(C)n(C)c2ccc(C(=O)NCCCN3CCN(c4ccccc4F)CC3)cc12,16.3,43.9*,2.4,1.1,6.9,42.2
CCN1CCc2nc3sc(C(=O)N4CCc5ccccc5C4)c(N)c3cc2C1,3.1,64.5*,12.4,3.6,15.8,48.0*
CN1C(=O)N(CC(=O)Nc2sccc2C(N)=O)C(=O)C12CCCCC2,7.7,12.2,5.0,3.5,6.7,/
CN(CCCNC(=O)CCc1cn(C)c2ccccc12)C1CCCCC1,1.7,17.1,-3.0,0.3,-4.9,/
CCC(CO)Oc1cc(NCc2ccc(Cl)cc2)c2ncn(C(C)C)c2c1 (centres undefined),-7.1,48.1*,/,/,2.2,22.6
COc1cccc2[nH]c3c(N4CCN(Cc5ccc6c(c5)OCO6)CC4)ncnc3c12,/,73.5*,-0.2,0.6,/,60.5*
CCN(Cc1ccncc1)C(=O)c1cc(COc2c(F)cccc2F)on1,0.5,10.0,-1.5,-0.5,-5.3,/
COc1ccc(C(CCNCc2ccc(N(C)C)cc2)c2ccccc2)cc1 (centres undefined),-18.5,54.2*,3.9,-1.8,-5.3,64.0*
O=C(CCn1nnc2ccccc21)Nc1nnc(COc2ccccc2F)s1,4.2,-23.5,0.9,4.1,-1.1,/
COc1ccc(C2C(C#N)=C(N)Oc3c2ccc2cccnc32)cc1OC (centres undefined),-7.5,11.1,-0.7,-0.6,4.4,/
O=C(COC(=O)CNC(=O)c1ccco1)Nc1ccc(Cl)cn1,1.2,-4.2,-2.2,0.9,-0.2,/
Nc1cc(F)ccc1N1CCCCCC1,1.8,43.2*,2.2,-1.2,2.2,25.9
CCCCN1C(=N)N([C@@H](CCC)CN2CCC[C@H]2CN2C(N)=NC[C@H]2CC(C)C)C[C@H]1Cc1ccccc1,-7.3,48.3*,/,/,-6.0,49.3*
OC[C@@H]1CN(Cc2cccc(C(F)(F)F)c2)C[C@H](n2cnc3c(NCc4ccco4)ncnc32)O1,2.3,/,/,/,2.4,/
COc1ccc2c(C=Nc3c(C)n(C)n(-c4ccccc4)c3=O)c(O)n(Cc3ccco3)c(=O)c2c1,/,55.6*,4.3,4.6,-2.8,37.4
COC(=O)CCCC1=CC2=CC(=O)C(C)(OC(=O)c3cccs3)C(=O)C2=CN1CCc1c[nH]c2ccccc12 (centres undefined),7.5,44.5*,9.4,4.0,13.9,22.5
